In the supplement of paper PMC9694430:

Experiments:
Assay in all cases: thermal shift delta Tm vs DMSO control; higher = stronger stabilization (binding)
Settings in all cases: 12.5 µM; protein concentration 2 µM
LOC_OS01G01410-cb001 = test system: LOC_OS01G01410-cb001
Summary of the method: (§1)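 Purified, E. coli-expressed rice kinase domain constructs were tested by differential scanning fluorimetry in 96-well plates: 19.5 μl of 2 μM kinase in 100 mM potassium phosphate pH 7.5, 150 mM NaCl, 10% glycerol, 5 × SYPRO Orange, plus compound in DMSO. Fluorescence was read from 25°C to 95°C at 0.05°C/s. Melting temperatures came from Boltzmann fits, and the shift is the triplicate mean relative to protein with DMSO alone.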

LOC_OS01G02750-cb003 = test system: LOC_OS01G02750-cb003
Summary of the method: as §1

LOC_OS01G10900-cb004 = test system: LOC_OS01G10900-cb004
Summary of the method: as §1

LOC_OS01G13800-cb001 = test system: LOC_OS01G13800-cb001
Summary of the method: as §1

LOC_OS01G14860-cb001 = test system: LOC_OS01G14860-cb001
Summary of the method: as §1

LOC_OS01G21960-cb002 = test system: LOC_OS01G21960-cb002
Summary of the method: as §1

LOC_OS01G39600-cb002 = test system: LOC_OS01G39600-cb002
Summary of the method: as §1

LOC_OS01G48390-cb002 = test system: LOC_OS01G48390-cb002
Summary of the method: as §1

LOC_OS01G51400-cb002 = test system: LOC_OS01G51400-cb002
Summary of the method: as §1

LOC_OS01G52050-cb004 = test system: T1, LOC_OS01G52050-cb004
T1 sequence (whole entry): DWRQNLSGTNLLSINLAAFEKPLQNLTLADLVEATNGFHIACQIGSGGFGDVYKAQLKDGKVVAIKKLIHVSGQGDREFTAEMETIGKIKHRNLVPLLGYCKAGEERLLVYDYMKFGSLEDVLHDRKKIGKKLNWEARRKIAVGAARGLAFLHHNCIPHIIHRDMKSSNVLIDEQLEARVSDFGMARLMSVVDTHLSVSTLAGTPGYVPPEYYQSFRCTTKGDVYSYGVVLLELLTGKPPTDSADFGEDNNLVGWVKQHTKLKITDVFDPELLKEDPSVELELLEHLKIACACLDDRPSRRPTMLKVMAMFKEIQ
Summary of the method: as §1

Compound	thermal shift delta Tm (LOC_OS01G01410-cb001)	thermal shift delta Tm (LOC_OS01G02750-cb003)	thermal shift delta Tm (LOC_OS01G10900-cb004)	thermal shift delta Tm (LOC_OS01G13800-cb001)	thermal shift delta Tm (LOC_OS01G14860-cb001)	thermal shift delta Tm (LOC_OS01G21960-cb002)	thermal shift delta Tm (LOC_OS01G39600-cb002)	thermal shift delta Tm (LOC_OS01G48390-cb002)	thermal shift delta Tm (LOC_OS01G51400-cb002)	thermal shift delta Tm (LOC_OS01G52050-cb004)
CNS(=O)(=O)C[C@H]1CC[C@H](N(C)c2[nH]cnc3nccc2-3)CC1 [Oclacitinib]	0.92 °C	1.16 °C	0.3 °C	0.42 °C	2.09 °C	0.79 °C	1.81 °C	2.77 °C	0.26 °C	1.43 °C
CC(C)c1c2cc(-c3ccnc(NC4CCC(NC5CCOCC5)CC4)n3)ccc2nn1C (stereo not given)	1.15 °C	4.38 °C	1.83 °C	-0.3 °C	7.15 °C	2.64 °C	1.1 °C	2.74 °C	0.39 °C	2.13 °C
CNC(=O)c1cccc(-c2ccc3c(N4CCOC[C@@H]4C)nc(N4CCOC[C@@H]4C)nc3n2)c1 [Vistusertib (AZD2014)]	0.53 °C	0.19 °C	0.09 °C	0.05 °C	-0.13 °C	0.23 °C	-0.58 °C	0.24 °C	0.26 °C	-0.25 °C
O=C1NC(=O)/C(=C/c2ccc(-c3ccc(F)cc3O)o2)S1	3.59 °C	5.21 °C	2.81 °C	2.09 °C	4.25 °C	2.37 °C	7.64 °C	3.1 °C	3.89 °C	8.12 °C
CC1(C)OCCn2c1nc1c(N3CCOCC3)nc(-c3cnc(N)nc3)nc12	2.4 °C	0.54 °C	1.05 °C	0.07 °C	0.3 °C	1.06 °C	0.85 °C	0.14 °C	0.12 °C	0.62 °C
CN(C)C/C=C/C(=O)Nc1cc2c(Nc3ccc(F)c(Cl)c3)ncnc2cc1O[C@H]1CCOC1 [Afatinib (BIBW2992)]	1.12 °C	-0.19 °C	4 °C	0.13 °C	2.91 °C	-0.28 °C	1.11 °C	2.17 °C	0.41 °C	0.75 °C
COc1cc(C(=O)N2CCC(N3CCN(C)CC3)CC2)ccc1Nc1ncc2c(n1)N(C)c1ccccc1C(=O)N2C	0.19 °C	0.47 °C	2.12 °C	0.41 °C	-0.08 °C	-0.12 °C	-0.15 °C	0.42 °C	-0.06 °C	-0.4 °C
C=C[C@@](C)(/C=C/c1ccc(O)cc1)CCC=C(C)C [Bakuchiol]	1 °C	1.1 °C	1.06 °C	0.03 °C	0.91 °C	0.52 °C	0.57 °C	0.85 °C	0.52 °C	3.47 °C
Cn1cc(C2=C(c3ccc(Cl)cc3Cl)C(=O)NC2=O)c2ccccc21	4.05 °C	13.7 °C	6.42 °C	1.69 °C	6.48 °C	4.64 °C	18.2 °C	2.99 °C	13.9 °C	14.6 °C
CC(C)CCN1c2nc(Nc3cc(F)c(O)c(F)c3)ncc2N(C)C(=O)C1C (stereo not given)	2.96 °C	1.52 °C	2.63 °C	0.08 °C	3.74 °C	1.92 °C	3.67 °C	1.58 °C	0.67 °C	5.38 °C
O=S(=O)(NCCNC/C=C/c1ccc(Br)cc1)c1cccc2cnccc12	0.28 °C	0.92 °C	3.17 °C	0.66 °C	0.58 °C	1.16 °C	0.27 °C	1.8 °C	0.23 °C	0.48 °C
COc1cc(-c2cc(-c3ccc(N4CCNCC4)cc3)cnc2C)cc(OC)c1OC	1.74 °C	0.65 °C	1.13 °C	-0.6 °C	-0.12 °C	0.67 °C	-1.03 °C	0.11 °C	-0.26 °C	0.04 °C
O=C1NC(=O)C(c2cnc3ccccn23)=C1c1cn2c3c(cc(F)cc13)CN(C(=O)N1CCCCC1)CC2	0.36 °C	0.62 °C	0.19 °C	0.44 °C	4.55 °C	2.13 °C	5.95 °C	0.1 °C	0.37 °C	0.22 °C
OCCn1cc(-c2cnc3nnn(Cc4ccc5ncccc5c4)c3n2)cn1	0.52 °C	0.79 °C	-0.12 °C	-0.25 °C	0.12 °C	0.14 °C	0.11 °C	0.2 °C	0.09 °C	0.09 °C
Cn1nccc1Nc1nccc(-c2ccn([C@H](CO)c3ccc(Cl)c(F)c3)c(=O)c2)n1	0.99 °C	1.21 °C	0.24 °C	-0.2 °C	5 °C	0.94 °C	0.18 °C	0.6 °C	0.59 °C	0.85 °C
Cc1nc2ccc(-n3ncc(C(=O)c4cc5ccccc5[nH]4)c3N)cc2[nH]1	0.79 °C	1.12 °C	0.9 °C	0 °C	0.41 °C	-0.17 °C	0.82 °C	1.08 °C	0.05 °C	1.9 °C
COc1ccc(S(=O)(=O)N(C(C)=O)c2ccccc2/C=C/c2cc[n+]([O-])cc2)cc1	-0.1 °C	0.48 °C	0.77 °C	0.64 °C	0.58 °C	0.67 °C	-0.39 °C	0.12 °C	-0.08 °C	0.02 °C
CC(C)NC(=O)COc1cccc(-c2nc(Nc3ccc4[nH]ncc4c3)c3ccccc3n2)c1	0.42 °C	0.09 °C	0.99 °C	0.46 °C	1.95 °C	1.23 °C	-0.3 °C	0.33 °C	-0.24 °C	1.34 °C
Nc1nc(N)c(N=O)c(OCC2CCCCC2)n1	0.83 °C	0.95 °C	0.44 °C	-0.3 °C	1.5 °C	1.67 °C	-1.66 °C	0.08 °C	0.44 °C	1.13 °C

Compound	thermal shift delta Tm (LOC_OS01G01410-cb001)	thermal shift delta Tm (LOC_OS01G02750-cb003)	thermal shift delta Tm (LOC_OS01G10900-cb004)	thermal shift delta Tm (LOC_OS01G13800-cb001)	thermal shift delta Tm (LOC_OS01G14860-cb001)	thermal shift delta Tm (LOC_OS01G21960-cb002)	thermal shift delta Tm (LOC_OS01G39600-cb002)	thermal shift delta Tm (LOC_OS01G48390-cb002)	thermal shift delta Tm (LOC_OS01G51400-cb002)	thermal shift delta Tm (LOC_OS01G52050-cb004)
CS(=O)(=O)N1CCc2c(-c3cnc(N)nc3)nc(N3CCOCC3)nc21	0.53 °C	3.27 °C	-0.12 °C	0.32 °C	0.7 °C	0.72 °C	-0.17 °C	0.96 °C	0.18 °C	0.32 °C
Nc1ncc(-c2ccnc(Nc3ccncc3)n2)c(CC2CC2)n1	0.71 °C	1.52 °C	1.79 °C	0.81 °C	2.55 °C	0.87 °C	0.29 °C	0.57 °C	0.15 °C	0.96 °C
Cc1ccc(CNc2ncnc3ccc(-c4ccc(CO)o4)cc23)o1	0.69 °C	1.49 °C	0.39 °C	-0.33 °C	0.56 °C	0.93 °C	0.85 °C	0.79 °C	0.24 °C	1.21 °C
C=CC(=O)Nc1cccc(Nc2nc(Nc3ccc(NC4CN(CCF)C4)cc3OC)ncc2C(F)(F)F)c1	0.5 °C	-0.47 °C	0.12 °C	-0.76 °C	0.1 °C	0.07 °C	1.11 °C	2.29 °C	0.35 °C	0.31 °C
COc1ccc(Oc2cc(NCCC(F)(F)F)c3ncc(-c4ccc(C(=O)NC5CC5)c(C)c4)n3n2)c(F)c1F	0.28 °C	1.7 °C	-0.65 °C	0.15 °C	0.68 °C	-0.46 °C	1.84 °C	0.14 °C	0.75 °C	1.81 °C
Cc1ccc(NC(=O)c2cccc(N(C)C)c2)cc1NC(=O)c1ccc(O)cc1	0.45 °C	0.15 °C	0.12 °C	0.36 °C	0.44 °C	0.92 °C	-0.01 °C	0.9 °C	0.37 °C	0.36 °C
CN1CCC(Nc2nc(Nc3ccc(Oc4ccccc4)cc3)c3c(=O)[nH]cc(Br)c3n2)CC1	1.56 °C	2.82 °C	0.27 °C	0.59 °C	2.99 °C	2.71 °C	0.76 °C	2.51 °C	0.72 °C	4.93 °C
Oc1c2ccccc2c2c3c(cccc13)N=N2	3.59 °C	5.55 °C	3.61 °C	0.39 °C	2.06 °C	2.7 °C	1.16 °C	5.42 °C	0.42 °C	7.57 °C
Cc1cc(Nc2ncnc3ccc(NC4=NC(C)(C)CO4)cc23)ccc1Oc1ccn2ncnc2c1 [Irbinitinib (ARRY-380, ONT-380)]	0.46 °C	-5.11 °C	0.3 °C	-0.06 °C	-1.49 °C	-0.98 °C	-4.96 °C	-0.78 °C	-3.07 °C	1.03 °C
Cn1ncc(Cl)c1-c1cc(C(=O)N[C@H](CN)Cc2ccc(F)c(F)c2)oc1Cl	-0.41 °C	1.78 °C	-0.33 °C	1.08 °C	0.15 °C	1.66 °C	-0.06 °C	1 °C	0.44 °C	1.06 °C
CCn1c(N)c(C(=O)NC)c(=O)c2ccc(C#CC(C)(O)COC)nc21 (stereo not given)	0.45 °C	0.44 °C	-0.01 °C	-0.17 °C	0.21 °C	0.3 °C	-1.69 °C	0.18 °C	0.37 °C	0.36 °C
Cc1ccc(C(=O)Nc2ccc(CN3CCN(C)CC3)c(C(F)(F)F)c2)cc1C#Cc1cnc2[nH]ncc2c1 [GZD824 Dimesylate]	4.32 °C	3.52 °C	5.49 °C	-0.24 °C	6.49 °C	1.24 °C	22.8 °C	2.71 °C	0.45 °C	3.71 °C
NC1(c2ccc(-c3nc4ccn5c(=O)[nH]nc5c4cc3-c3ccccc3)cc2)CCC1	0.94 °C	-0.51 °C	0.16 °C	0.23 °C	0.18 °C	-0.02 °C	0.19 °C	0.18 °C	-0.13 °C	0.16 °C
CC(C)(C)S(=O)(=O)c1ccc2nccc(Nc3n[nH]c4ccc(F)cc34)c2c1	0.34 °C	1.74 °C	0.48 °C	-0.44 °C	0.3 °C	0.28 °C	1.01 °C	1.31 °C	0.33 °C	0.16 °C
Nc1cc(C(F)(F)F)c(-c2cc(N3CCOCC3)nc(N3CCOCC3)n2)cn1 [Buparlisib (BKM120, NVP-BKM120)]	0.58 °C	0.22 °C	0.31 °C	0.04 °C	0.19 °C	0.6 °C	0.55 °C	0.7 °C	0.92 °C	0.06 °C
C[C@@H](Oc1cc(-n2cnc3ccc(CN4CCN(C)CC4)cc32)sc1C(N)=O)c1ccccc1C(F)(F)F	0.17 °C	0.34 °C	3.48 °C	0.56 °C	0.12 °C	1.19 °C	0.33 °C	0.1 °C	-0.17 °C	0.53 °C
O=c1nc(N2CCOCC2)oc2c(-c3cccc4c3sc3ccccc34)cccc12	0.12 °C	-0.86 °C	3.3 °C	-0.44 °C	0.6 °C	0.45 °C	-0.5 °C	0.27 °C	-0.4 °C	1.17 °C
FC(F)c1nc2ccccc2n1-c1nc(N2CCOCC2)nc(N2CCOCC2)n1	0.85 °C	0.92 °C	0.18 °C	0.89 °C	-0.06 °C	0.23 °C	0.94 °C	0.8 °C	0.35 °C	0.72 °C
